# Laboratory results as given in the supplement of paper PMC11417369.
# ± gives the standard deviation of the averaged measurements. Whole data set: some 25,000 sequences, median “ln(normalized median fluorescence intensity)” near 7.9, cut for the highest 2% near 11. Only a selection was taken, and the highest values are over-represented in it overall.
# System: PfAP2-I AP2 domain 3 (GST-tagged)
# Experiment: gcPBM binding intensity (ln(normalized median fluorescence intensity)); higher = stronger DNA binding
# Procedure, shortened: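 Binding intensity values are the highest Masliner-normalised natural-log median intensity among replicate spots of either probe orientation. The binding step lasted 1 h in 1× PBS with 1% milk, 0.2 mg/ml BSA, 0.5% salmon testes DNA and 0.03% Triton X-100, using GST-tagged P. falciparum DNA-binding domains expressed in E. coli on an Agilent 4 × 180k array of primer-extended double-stranded 36-bp intergenic genomic probes plus negative controls. Alexa488 anti-GST antibody and a 488 nm scan detected bound protein.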
row,Sequence,gcPBM binding intensity (ln)
1,ATTATTATATATATAACACACATAATTATATACTTA [CACACA_site1563],7.89 ± 0.38
2,TCCCAATTTCTATCCTGTACAGACATAAATATATAC [XGTACX_site5937],8.31 ± 0.49
3,AAAATCTAATATAATGCACACATAAAAAAAAAATCA [CACACA_site8871],11 ± 0.68
4,TATATATTCATGTGTACACACAAAAAAAAATAAAGT [CACACA_site2207],8.41 ± 0.65
5,AAATATTACATTTGTTAAATAATATGTTATACATAA [XGTACX_negctrl_site484],7.32 ± 0.54
6,TTTTTTGTTATGCGGGTGCATATAATAATGTGATGA,10.9 ± 0.89
7,TAAATTTTTTTTTTTTGTACACAAAAATATAATATT [XGTACX_site8151],7.61 ± 0.31
8,CATATTGGTATGCTCATGCACTTTTATTTTGTTATT [GTGCAC_site9553],8.52 ± 0.53
9,TTTATCATGAACAGAAGTACATTTATATCAATGTCT [XGTACX_site6470],7.5 ± 0.47
10,GCAAGGTCCACACTGGTGCATTAAAAATAAAATATA [GTGCAC_site9956],11.6 ± 0.41
11,ATTATTCATTTATGTAGTACATTTTAATACATTTAA [XGTACX_site3599],7.75 ± 0.6
12,AAAATTTATAGTATGGTGCATAAAAATATATATATA,11.4 ± 0.23
13,ACTCTCTTATATTAAACACACATATTTATAGGTATA [CACACA_site7302],8.07 ± 0.45
14,AATCAATTAATATTAGCATAAAATTTTATTATTTTG [XGTACX_negctrl_site479],7.46 ± 0.71
15,TACAGAAATTTATATATATATATATATATATATATA [XGTACX_negctrl_site209],9.39 ± 0.54
16,GTAGACATTATAATGGTGCAAAAAAATTAACAAAAA [GTGCAC_site9891],10.9 ± 0.3
17,GATGTTTCTATTTTAGTGCATTTTAAATAAATAAAT,10.4 ± 0.12
18,AATTTAAAGTTTTTTTTTTTTTTTTTTTTTTTTTTG [CACACA_negctrl_site1082],7.39 ± 0.31
19,ATTAATTAAAATAGTTGTACAATCAAAAAAACAAAA [XGTACX_site7660],8.15 ± 0.64
20,TTTAATTATTAAATGGTGCACTTGAAATATAAAAAT,11 ± 0.45
21,TTGTTTTCTTTTTCTTTTCTTTTTCTTTTTTCTTTT [GTGCAC_negctrl_site629],7.55 ± 0.73
22,AAAAGGAAAATACTAGCACACAATATATAATAAACA [CACACA_site285],7.99 ± 0.49
23,TTGCCCCAGGAGTTCACACACATAATAGATTGTCAC [CACACA_site726],7.79 ± 0.61
24,AAGAACATATTATATACATGCATAATTCGATAGATT [TGCATGCA_site882],7.9 ± 0.69

row,Sequence,gcPBM binding intensity (ln)
1,TGTGTGTGTTCATGGGTGCTTTAATACTATTATAGG [GTGCAC_site9465],11 ± 0.61
2,ATATTATTATATATAGTGCATATTATTATTTTTATT,10.2 ± 0.42
3,TAATGCAACATTTATGTGCACATAAATATTTTTTAA,9.815 ± 0.064
4,AAATTAAAATATAATACACACATAAAAAAAAAATCA [CACACA_site5918],7.68 ± 0.61
5,TTTTATTTCTTTGCACCATTTTAAATACAAACAAAT [CACACA_negctrl_site1553],11.1 ± 0.79
6,CAAAAGGATATGCACACACACACACGGATATTTATA [CACACA_site7099],8.985 ± 0.064
7,TTATTTTATTTTTTTGTGCACATATATATTTATAAA [GTGCAC_site9615],10.86 ± 0.028
8,CAGCTCTTAAAAATTACACACATATACACATATATA [CACACA_site9073],7.5 ± 0.54
9,AATTCTTTACTATTCACACATATAAATATTCACTTT [CACACA_site4886],8 ± 0.7
10,TTTTCTTAAAAAATCAAACACACATATATATATACA [CACACA_site2297],7.6 ± 0.51
11,GAAAGAAAATATTAAGTGCATATTTTAATGATACAA [GTGCAC_site9712],9.02 ± 0.2
12,TAAATCATTTATTAAGTGCAATATTCTTTTTGAGAT,10.3 ± 0.28
13,TTTTCTCTAAAAAGGTGTACAACTAATAATGCACTG [XGTACX_site6074],11.4 ± 0.31
14,ATATCGTGTGCATTAACACACATTTATTTGAATAAA [CACACA_site7162],10.9 ± 0.5
15,AATTTAATATAATGCACACATAAAAAAAAATTCAAA [CACACA_site2062],11 ± 0.79
16,GTTTATTTATTTTATGTGCACATATAACAAAAAAAA,10.36 ± 0.028
17,TTCATATTATAGTGCACACAAAAATATATATATGGT [CACACA_site2855],11.3 ± 0.43
18,AAAAAAAAAAAAAGCACACATATAAATATGAATAAA [CACACA_site1393],8.39 ± 0.085
19,ATAAAATATATATGCACACACATATATATTTCATAC [CACACA_site3547],9.5 ± 0.14
20,ATATTTTATGTAAAGGTGCAAAACAACATTAAAAAA,10.9 ± 0.47
21,TTTTTAATTCAAAAAATAATATATTATATTTCAAAT [CACACA_negctrl_site737],7.38 ± 0.48
22,AATCACAACGAACACACACACAAAAAAAAAAAAAAA [CACACA_site6790],7.96 ± 0.54
23,TACATTTCATTGTAATCATAAAAAATAAAGAAAAAA [XGTACX_negctrl_site542],7.58 ± 0.61
24,AACGGGTAATGCACAAAAAAAAAAAAATAAAATAAA [TGCATGCA_negctrl_site474],11.4 ± 1

row,Sequence,gcPBM binding intensity (ln)
1,TTTTTAAAATATTTAACACACAATTTTAATGCATAA [CACACA_site6036],8.8 ± 0.11
2,ACATATTAAATATGAGTGCAATATATATATATATAA,10.9 ± 0.43
3,ACATATTATTCAAGTGCACACTTTATATTTATGATT [CACACA_site3295],9.715 ± 0.035
4,ATATTTTATTTTAATACACACAAGTTATATAACCAC [CACACA_site6508],8.19 ± 0.48
5,AATGTCCTTATTTGCACACACACATATAAGAAATTT [CACACA_site3186],9.91 ± 0.23
6,ATTATTTGATTAAAGGTGCAAGGATAATAATAAAAC,9.47 ± 0.17
7,TATGTGAATAAATAAGCACACATAAACACATATATA [CACACA_site9359],8.06 ± 0.42
8,AAGAAAAGCATAGATGCACACATATATATATATATA [CACACA_site8675],9.485 ± 0.078
9,ATAACAAAAATCCTTGTGCACTATTTTAATAGAGTC,11.4 ± 0.12
10,ATAATTTCATAATACGTGCACATAATATATAAAAAA,11.385 ± 0.007
11,AAAAATAAACAATATATAGTTATATATATATATATA [TGCATGCA_negctrl_site82],9.29 ± 0.69
12,GAGTGAAATATGCAAACACACACGAGAAAAATGTAT [CACACA_site3196],8.09 ± 0.85
13,AGAATATAATTTTTATGTACATATATTAAATATATT [XGTACX_site8521],7.6 ± 0.37
14,AATATATGTTTAATTTCACACACAAATATACATTTT [CACACA_site9385],7.69 ± 0.65
15,CTTAAAATATATTTAGTGCATATACTAATATATTAT,10.2 ± 0.45
16,ACAATGAAATATTCATGTACATATAAATAATAGTGT [XGTACX_site3762],7.93 ± 0.42
17,ATTTTATGAAATGTTGCACACAAAAAACAACATGTT [CACACA_site8408],8.95 ± 0.092
18,ATCGGTAATATTAACACACACATTTATATATATTTA [CACACA_site1084],8.02 ± 0.41
19,TTTGTGTATATATAATGTACATTATATTTTTATTAT [XGTACX_site6506],8.13 ± 0.45
20,GCCATTAATTTATACACACACATTATAACTTTTTAT [CACACA_site6492],8.29 ± 0.49
21,AATTTTTTTTTTAGACGTACAAGAAAAAACAAAAAA [XGTACX_site4990],8.15 ± 0.55
22,AATTATTGTGAAGGGAAAACAAAAAAGTTTATAATT [CACACA_negctrl_site1337],8.01 ± 0.72
23,TATATATATATATAGGTGCAATATTGAAAAAATATC [GTGCAC_site9535],11.3 ± 0.47
24,AAATATTTGTGTGGTTGTACTATAATGATAAAAATA [XGTACX_site7703],8.14 ± 0.42

row,Sequence,gcPBM binding intensity (ln)
1,ACTTATTTCGATATGTGTACTTAATATATATATTTA [XGTACX_site6616],7.89 ± 0.39
2,AATATTTTTCAATTTCATGTGCATTCATTGAAGTTA [CACACA_negctrl_site1232],8.76 ± 0.37
3,TATACATATGTATGCACACATACATACACATAGAAT [CACACA_site3480],8.8 ± 0.13
4,TCTTTCTCTCTTCAAAGTACATATAATATATACTTC [XGTACX_site7982],7.88 ± 0.52
5,ACTACAAGGCAATACAGTACATATAAATGTCATAAT [XGTACX_site8468],7.85 ± 0.45
6,AACATTTTAAATTATACACACATTTTGAATATATAT [CACACA_site3470],7.78 ± 0.53
7,TCTATTTTTTATATGGTGCATTGTTCTTATTAATAT [GTGCAC_site9392],10.8 ± 0.71
8,ATGGATTTTACCATAGCACACATATATGAATATTTT [CACACA_site8535],7.96 ± 0.54
9,TTTTTTTTTTTTTTTTGTACTTATAAAATAACATGT [XGTACX_site134],8.13 ± 0.82
10,TATCCCTTAGAATACACACCCATATGAGGGTGAACT [CACACA_site5610],7.76 ± 0.26
11,AGGAAAATTATGAATGGTACAGAATATATTAGGAGA [XGTACX_site6282],8.05 ± 0.74
12,TTTATATTCTTAAGTGTGCACTATATATATATATAT [GTGCAC_site9719],11.2 ± 0.23
13,TTATATCAAGGGAATGCATGCATATCGTTTTGTATT [TGCATGCA_site327],7.68 ± 0.88
14,TGTATAATATTTGGTGCACACAAATTAACAACTGTT [CACACA_site9245],11.1 ± 0.54
15,TCACATTTTGGACACGTGCACATATATTTGATACAT,9.48 ± 0.33
16,CCATGATTATTAGATTGTACATAACATACAAATTGA [XGTACX_site314],7.68 ± 0.45
17,GGTGTTTTTCACAGATGTACACAAATAAAAAAGAAA [XGTACX_site4454],8.39 ± 0.47
18,CATGCCTTTAAAAAGGTGCAAACATTTTCACAAACA,10.4 ± 0.35
19,ATAGATATACATATCACACATATATATATATATATA [CACACA_site4985],9.19 ± 0.65
20,TTTTATGTTCTTAATGCACACTTATAAGTATCTTAT [CACACA_site4895],11.4 ± 0.72
21,TTTCTTTATTAAAATATTTTACATATATAATATACG [TGCATGCA_negctrl_site564],7.92 ± 0.55
